Data as given in PubChem BioAssay (EPA / NIEHS).
Where a structure was tested more than once in an assay, its records may differ in their call. Active and inactive are the calls of the source. Rule for the calls: active = hit-call score of the fitted dose curve at least 0.9, where 1 is the maximum; inactive = score below 0.9.

Test: APR_HepG2_MitoticArrest_24hr: Apredica 24-hour HepG2 Assay for Mitotic Arrest (AID 2282910)
Conditions: high-content imaging, actives raise or lower the signal
Procedure: APR_HepG2_24hr is a cell-based, multiplexed-readout assay that uses HepG2, a human liver cell line, with measurements taken at 24 hours after chemical dosing in a 384-well plate.APR_HepG2_MitoticArrest_24hr is one of 10 assay component(s) measured or calculated from the APR_HepG2_24hr assay. It is designed to make measurements of cell phenotype, a form of morphology reporter, as detected with fluorescence intensity signals by HCS Fluorescent Imaging technology.Data from the assay component APR_HepG2_MitoticArrest_24hr was analyzed into 1 assay endpoint. This assay endpoint, APR_HepG2_MitoticArrest_24hr, was analyzed with bidirectional fitting relative to DMSO as the negative control and baseline of activity. Using a type of morphology reporter, measures of protein for gain or loss-of-signal activity can be used to understand the signaling at the pathway-level as they relate to the gene . Furthermore, this assay endpoint can be referred to as a primary readout, because this assay has produced multiple assay endpoints where this one serves a signaling function. To generalize the intended target to other relatable targets, this assay endpoint is annotated to the cell cycle intended target family, where the subfamily is arrest.
Cells were treated with dimethyl sulfoxide (DMSO) as a solvent control at a final concentration of 0.5% v/v or with compounds in DMSO with a resulting final DMSO concentration of 0.5% v/v. Compound treatment was done at concentrations of 0.39, 0.78, 1.56, 3.12, 6.24, 12.5, 25, 50, 100, and 200 uM in duplicate on each plate. Cells were treated with compounds for 1, 24, or 72 hr. Carbonyl […] m-chloro-phenylhydrazone (CCCP) and taxol were used as positive controls for mitochondrial function and cytoskeletal stability, respectively; DMSO served as the negative control for this experiment. Cells were fixed by the direct addition of 50 uL formaldehyde in Hank's Balanced Salt Solution (HBSS) to a final concentration of 3.7%. After incubation in the fixation medium for 30 min at room temperature (293-298 K), cells were rinsed twice with HBSS and treated with cell permeabilization buffer (16 uL of 0.5% Triton X-100) for 10 min at room temperature (293-298 K) before labeling. For mitochondrial membrane potential and mitochondrial measurements, pre-fixed cells were incubated with 50 uL of MitoTracker Red CMXRos (Invitrogen) at a concentration of 250 nM for 30 min before fixation. In the remaining cases, post-fixed cells were labeled by incubation with a multiplexed mixture of primary antibodies in HBSS for 60 min at room temperature (293-298 K) to detect immunoreactivity of c-Jun (1:500), phospho-histone H3 (1:100), phospho-histone H2A.x (1:200), p53 (1:400), alpha-tubulin (1:200) and Hoechst 33342 (2 ug/mL). Cells were labeled for multiplexed imaging on two separate plates: a) Hoechst 33342, MitoTracker Red, phospho-histone H3, and alpha-tubulin, and b) Hoechst 33342, phospho-histone H2A.x, and c-Jun. A final rinse with HBSS (50 uL) was performed before analysis. The primary and secondary antibodies for the proteins were phospho-histone H3 (rabbit anti-phospho-histone H3 and FITC-donkey anti-rabbit IgG), phospho-histone H2A.x (mouse anti-phospho-histone H2A.x and FITC-donkey anti-mouse IgG), c-Jun (rabbit anti-phospho-c-Jun and Cy3-donkey anti-rabbit IgG), p53 (sheep anti-p53 and Cy5-donkey anti-sheep IgG), alpha-tubulin (mouse anti-alpha-tubulin and Cy5-donkey anti-mouse IgG). These antibodies are available as the CellCiphr HepG2 assay kit (Millipore).Digital images of each well were captured using a Cellomics ArrayScan VTI (Thermo Scientific Cellomics) (0.8 NA objective, 0.63x optical coupler, and XF-93 filter set) at 20x magnification. The images were acquired using the autofocus feature of the ArrayScan instrument, which entails the following steps. First, the camera focuses on channel 1 (Hoechst 33342), where nuclei are identified. Second, a Z offset of 1 um is used for capturing mitochondria (MitoTracker Red). […]

With Cc1ccccc1N as the molecule, how does the outcome read?
Its outcome is “inactive”.

For O=C(O)C(F)(F)C(F)(F)C(F)(F)C(F)(F)C(F)(F)C(F)(F)F, which outcome is on record?
The outcome was “inactive”.

Which outcome does the source give for C=CC(=O)OCCCCCC(C)C here?
Its outcome is “inactive”.

With CC(C)(C)c1cc(O)ccc1O as the molecule, how does the outcome read?
Its outcome is “inactive”.

Which AC50 does the source give for CC(=O)[O][Hg][c]1ccccc1 here?
Its AC50 is 3.06 µM (active).

With O=C(O)C(Cl)(Cl)Cl as the molecule, how does the outcome read?
The outcome was “inactive”.

With O=c1[nH]c(=O)[nH]c(=O)[nH]1 as the molecule, how does the outcome read?
The outcome was “inactive”.

For ClCC(Cl)CCl, which outcome is on record?
The outcome was “inactive”.

What does the source list for COc1cc(-c2ccc(N)c(OC)c2)ccc1N?
outcome: inactive; AC50: 28.8 µM (active)

For ClC1(Cl)C2(Cl)C3(Cl)C4(Cl)C(Cl)(Cl)C5(Cl)C3(Cl)C1(Cl)C5(Cl)C24Cl (centres undefined), which outcome is on record?
Its outcome is “inactive”.

For Oc1cccc2cccnc12, which outcome is on record?
The outcome was “inactive”.

Which outcome does the source give for CCC(=O)C(CC(C)N(C)C)(c1ccccc1)c1ccccc1 (centres undefined) here?
The outcome was “inactive”.

With C[C@]12CCC(=O)C[C@@H]1CC[C@@H]1[C@@H]2CC[C@]2(C)[C@@H](O)CC[C@@H]12 as the molecule, how does the outcome read?
Its outcome is “inactive”.

Which AC50 does the source give for O=C(O)C(F)(F)C(F)(F)C(F)(F)C(F)(F)C(F)(F)C(F)(F)C(F)(F)C(F)(F)C(F)(F)C(F)(F)F here?
Its AC50 is 60.9 µM (active).

For CCN1CCC2(CC1)COc1cc3c(cc12)N(C(=O)c1ccc(-c2ccc(-c4nnc(C)o4)cc2C)cc1)CC3, which AC50 is on record?
Its AC50 is 13.2 µM (active).

Which outcome does the source give for C[C@@H]1C[C@@H]([C@H](O)CC2CC(=O)NC(=O)C2)C(=O)[C@@H](C)C1 here?
Its outcome is “inactive”.

With CC(C)(C)CC(C)(C)c1ccc(O)cc1 as the molecule, how does the AC50 read?
Its AC50 is 49.6 µM (active).

For CC(C)(OO)c1ccccc1, which AC50 is on record?
The AC50 was 71.4 µM (active).

For Cn1sc(Cl)cc1=O, which AC50 is on record?
Its AC50 is 110 µM (active).

For CCC(C)(C)c1ccc(O)c(C(C)(C)CC)c1, which AC50 is on record?
Its AC50 is 32.3 µM (active).

Which outcome does the source give for CC(C)(c1ccccc1)c1ccc(O)c(C(C)(C)c2ccccc2)c1 here?
The outcome was “inactive”.

Which AC50 does the source give for NC(=O)O here?
Its AC50 is 5.54 µM (active).

With CN(C)N=O as the molecule, how does the outcome read?
Its outcome is “inactive”.

Which AC50 does the source give for CCCCCCCCc1ccc(O)cc1 here?
Its AC50 is 77.2 µM (active).

For O=C1C2(Cl)C3(Cl)C4(Cl)C(Cl)(Cl)C5(Cl)C3(Cl)C1(Cl)C5(Cl)C24Cl (centres undefined), which outcome is on record?
Its outcome is “inactive”.

With CC12CC1(C)C(=O)N(c1cc(Cl)cc(Cl)c1)C2=O (centres undefined) as the molecule, how does the outcome read?
Its outcome is “inactive”.

With C=C(C)C(=O)[O][Sn]([CH2]CCC)([CH2]CCC)[CH2]CCC as the molecule, how does the AC50 read?
The AC50 was 0.248 µM (active).

Which AC50 does the source give for O=C(Nc1ccc2[nH]ccc2c1)c1cc2cc(F)ccc2n1Cc1cccc(F)c1 here?
Its AC50 is 30.9 µM (active).
